Our source for the log2 fold change values is the supplement of paper PMC12819154, “High-throughput peptide-centric local stability assay extends protein–ligand identification to membrane proteins, tissues and bacteria” (Nature Structural & Molecular Biology, 2025).

Compound in the assay: Nc1ncnc2c1ncn2[C@@H]1O[C@H](COP(=O)(O)OP(=O)(O)OP(=O)(O)O)[C@@H](O)[C@H]1O [adenosine 5'-triphosphate]
As to the kind of experiment: log2 fold change of tryptic peptide abundance, ligand vs vehicle (limited proteolysis) (log2 ratio); higher = more trypsin-susceptible (destabilized). As to conditions: ligand concentration: 5 mM; sample: E. coli desalted lysate; replicate design: treated before aliquoting. The protocol: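 HT-PELSA: desalted E. coli K-12 BW25113 lysate (with 12 mM MgCl2) incubated with 5 mM ATP (pH 7) or water for 30 min at 25 C, then a 4 min trypsin pulse at 22 C. Peptides were quantified by DIA-MS (4 replicates). Value is the peptide log2 fold change (treated/control); negative = stabilized. Scale: negative = ligand-stabilized region.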
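Also: lysate desalted by size exclusion to strip endogenous ATP, peptide intensities built from DIA-NN precursor signals, and peptides missing any value discarded before comparison.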

In the case of “UniProt P08400 (peptide sequence: FSFVIPER, peptide start residue: 417)”, the log2 fold change worked out at 2.08. Regarding “UniProt P13857 (peptide sequence: TVQGNVMLHQR, peptide start residue: 54)”, the log2 fold change is -0.406. As for “UniProt P77795 (peptide sequence: IEQVDSPR, peptide start residue: 213)”, the log2 fold change is -0.95. In the case of “UniProt Q46856 (peptide sequence: IDAAIAATR, peptide start residue: 323)”, the log2 fold change was -1.68. On to “UniProt P39359 (peptide sequence: EGDLATAATLNKK, peptide start residue: 229)”, for which the log2 fold change is -1.33.

Take “UniProt Q59385 (peptide sequence: LVTDEGEK, peptide start residue: 327)”: the log2 fold change was 1.76. For the target “UniProt P77364 (peptide sequence: IDSQTAGGKAPLGVASVAK, peptide start residue: 295)”, the log2 fold change is -0.814. The result for “UniProt P11664 (peptide sequence: GAPETFDVAK, peptide start residue: 101)” reads -1.46; that for “UniProt P18776 (peptide sequence: PICVESCPLR, peptide start residue: 139)”, -1.14; that for “UniProt P11553 (peptide sequence: AQIHYQYR, peptide start residue: 451)”, 0.93.

For “UniProt P04994 (peptide sequence: TGAALHDILHVLK, peptide start residue: 149)”, the log2 fold change came out at 0.643. As for “UniProt P0AFZ1 (peptide sequence: NELEDLLEK, peptide start residue: 6)”, the log2 fold change stood at 0.67.
